Sfp inh: Sfp phosphopantetheinyl transferase inhibition. Q9F4F7. Biochemical Sfp PPTase activity, qHTS. Potency, µM, for inactives: largest response in the series, negative = inhibition, most hits filed as inhibitors. actives 3.5% (n = 310,000). AID 1490;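 further: the enzyme is Sfp with the accession as filed and its product quenches rhodamine fluorescence; 0% = enzyme reaction without inhibitor and -100% = no enzyme wells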
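Reaction rates are the 30-min fluorescence difference (ex 525, em 598 nm) in wells containing 15 nM Sfp, 5 uM rhodamine-CoA and 12.5 uM BHQ-2-YbbR at pH 7.6 with 10 mM MgCl2.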
BAZ2B block: BAZ2B (human) inhibition | actives 4.4% (n = 360,000) | AID 504333 | AlphaScreen BAZ2B-H3K14Ac peptide displacement | Potency, µM (titrated, usually from 114 µM), for the others: top-dose activity change, negative = inhibition, hits mostly inhibitors; further: on the % scale 0 is the no-effect control and ±100 the full control effect; nearly all actives have a fitted effect of over 60% in size
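AlphaScreen displacement of biotin-H3(5-23)K14Ac peptide (50 nM final) from BAZ2B (50 nM final) in PBS pH 7.4, 0.01% Tween-20; complex preformed 30 min RT, then compounds (top 110 uM) 30 min RT, beads 20 min dark.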
HP1b chromo inh: HP1-beta chromodomain-methylated histone interaction inhibition; P83916; actives 0.56% (n = 390,000); AlphaScreen HP1-beta / biotin-H3K9me3 peptide binding; Potency, µM (highest dose often 114 µM), without a hit: at the top dose activity change, negative = inhibition, most hits filed as inhibitors; further: nearly all actives have a fitted effect of over 70% in size
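AlphaScreen: HP1-beta (50 nM) preformed 30 min with biotin-H3(1-18)K9me3 peptide (50 nM) in PBS pH 7.4, 0.01% Tween-20. Compound added for 30 min at RT, then streptavidin donor/nickel chelate acceptor beads (10 ug/mL) for 30 min.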
G9a inh: blocks human histone lysine methyltransferase G9a; actives 8.8% (n = 350,000); Potency, µM (series often up to 102 µM), for inactives: at the top dose activity, negative = inhibition, most hits filed as inhibitors; AID 504332; Q96KQ7; G9a H3K9 monomethylation, AlphaScreen, 2 h; further: on the % scale 0 is the no-effect control and ±100 the full control effect; nearly all actives have a fitted effect of over 75% in size
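Signal arises when biotinylated H3K9 peptide, once monomethylated, bridges streptavidin donor and antibody-captured acceptor beads. Enzyme at 20 nM was preincubated 15 min with test compounds; peptide 500 nM and SAM 20 uM then reacted for 2 h.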
JMJD2A Tudor: JMJD2A Tudor domain (human) inhibition. AID 504339. O75164. actives 4.4% (n = 390,000). Potency, µM (highest dose often 114 µM), inactives show top-dose activity change, negative = inhibition, usual class: inhibitors. AlphaScreen JMJD2A-Tudor / H3K4me3 peptide binding; further: on the % scale 0 is the no-effect control and ±100 the full control effect; nearly all actives have a fitted effect of over 50% in size
An asterisk follows results filed as active; ? = inconclusive; . = not tested or not shown; [ ] = another dose, or the depositor's remark. Sampled rows, rich in hits. Any-hit rate of the full collection: about 12%. The call rests on the fitted dose curve; in most records, active means well fitted curve in the direction sought with a large enough effect; inconclusive means small, poorly fitted or top-dose-only effect, or another doubt; inactive means no such curve, though single readings can be large; an effect the other way counts as inactive or inconclusive. Potency means the concentration at half of the fitted maximal effect.

SMILES	Sfp inh	BAZ2B block	HP1b chromo inh	G9a inh	JMJD2A Tudor
CC(=NNC(=S)Nc1ccccc1Cl)c1ccccn1	.	.	-32%	.	56µM*
O=C(O)C1C2C=CC(C2)C1C(=O)NCc1ccccn1 (stereo not given)	12%	?	.	42%[59 µM]	.
O=C(COC(=O)/C=C/c1ccccc1)NC1CC1	.	-18%	35%	0%[2.33 µM]	-10%
O=S(=O)(/C=C/c1ccccc1)N1CCc2ccccc2C1	13%	18%	71%	37%	54%
COc1ccc(C(=O)N2CCC3(CCN(C)CC3)CC2)cc1	3%	.	.	15%[12.7 µM]	.
O=C(NCc1ccccn1)c1cc(S(=O)(=O)N2CCN(c3ccccc3)CC2)ccc1Cl	-10%	8%	18%	27%[59 µM]	-28%
CCOc1ccc(-c2cccc(NC(=O)COc3ccccc3)c2)nn1	-3%	1%	12%[57 µM]	-4%	-13%
COc1ccc(C2=Nn3c(nnc3-c3ccccn3)SC2)cc1OC	-17%	20µM*	47%	?	45µM*
COc1cc(OC)cc(C(=O)N[C@H](C(=O)NC23CC4CC(CC(C4)C2)C3)C(C)C)c1	20%	6%	22%	-15%[12.7 µM]	-7%
O=[N+]([O-])c1ccc(/C=C/c2ccc3cccc([N+](=O)[O-])c3n2)cc1	-19%	?	-6%	?	-19%
O=C1C(c2c(O)[nH]c3ccccc23)=Nc2ccccc21	16%	-11%	-25%	5%[59 µM]	-26%
Cc1ccc(/C=C/C(=O)c2ccc(O)cc2)cc1	9%	-24%	14%	20%[59 µM]	-19%
CC1=C(C(=O)OCc2ccccc2)C(c2ccc(Br)cc2)NC(=O)N1CCCC(=O)O (stereo not given)	9%	-38%	46%	-50%	-7%
COCCCNCCCCOc1ccc(C)cc1[N+](=O)[O-]	-5%	?	?	11µM*	5.6µM*
O=C(CN1CCCCCC1)NC(c1ccccc1)c1ccccc1	-30%	79µM*	?	7.9µM*	22µM*
COc1cc(C)ccc1OCCOCCOc1c(C)cc(C)cc1Br	2%	116%	155%	68%[59 µM]	126%
Cc1[nH]nc2c1C(c1ccc(O)cc1)C1=C(CC(C)(C)CC1=O)N2 (stereo not given)	15%	-6%	21%	7%	-3%
Brc1ccc(-c2noc3c2-c2nc(C4CCCCC4)sc2CC3)cc1	.	.	4%	.	-5%
COC(=O)c1c(-c2ccc(C)cc2)csc1NC(=S)NC(=O)c1ccc(F)cc1	-27%	-14%	13%	79µM*	-29%
COc1cc(/C=N/N2CCN(c3ccccc3)CC2)cc(OC)c1OC(C)=O	2%	45µM*	?	18%[0.501 µM]	56µM*
CN1CCN(NC(=O)CN2C(=O)/C(=C/c3c(Cl)cccc3Cl)SC2=S)CC1	-18%	?	20%	56µM*	?
Cc1ccc(C(=O)Nc2nc3nc(-c4ccccc4)cc(=O)n3[nH]2)cc1	13%	?	64%	?	-2%
O=C(COC(=O)c1n[nH]c2ccccc12)c1ccc(F)c(F)c1	.	1%	-2%	10%[0.501 µM]	?
CCOC(=O)c1[nH]c(C)c(C(=O)N2CCc3c([nH]c4ccccc34)C2c2ccccn2)c1C (stereo not given)	-7%	50µM*	-24%	8%[0.501 µM]	?
COc1ccc(C(Nc2ccccn2)c2oc(CO)cc(=O)c2O)cc1 (stereo not given)	?	?	?	1µM*	8.9µM*
SMILES	Sfp inh	BAZ2B block	HP1b chromo inh	G9a inh	JMJD2A Tudor
N#Cc1ccccc1Cn1c(=O)n(-c2ccccc2)c(=O)c2c3c(sc21)CCC3	.	-2%	24%	-2%[59 µM]	-4%
CC1CCCC(C)N1C(=O)COC(=O)CSc1ccc(C(N)=O)cc1[N+](=O)[O-] (stereo not given)	.	1%	-4%	45µM*	-22%
CCc1cc(=O)oc2c(CNCc3ccccc3F)c(O)c(Cl)cc12	-18%	?	40%	50µM*	?
CC(C)n1c(N)c(C#N)c2ccc([N+](=O)[O-])cc2c1=O	2%	0%	25%	0%	-16%
CNC(=S)N1N=C(c2ccc(C)cc2)CC1c1ccc(N(C)C)cc1 (stereo not given)	?	10µM*	50µM*	14µM*	32µM*
O=C(COC(=O)CNC(=O)c1ccccc1F)Nc1ccc(Cl)cn1	.	.	30%	.	-8%
